Test [1] has as its target T1, Serine/threonine-protein kinase TBK1 (Homo sapiens) (UniProt Q9UHD2).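 Further: values are mean inhibition of TBK1, screened as part of the GSK published kinase inhibitor set.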
T1 sequence (whole entry): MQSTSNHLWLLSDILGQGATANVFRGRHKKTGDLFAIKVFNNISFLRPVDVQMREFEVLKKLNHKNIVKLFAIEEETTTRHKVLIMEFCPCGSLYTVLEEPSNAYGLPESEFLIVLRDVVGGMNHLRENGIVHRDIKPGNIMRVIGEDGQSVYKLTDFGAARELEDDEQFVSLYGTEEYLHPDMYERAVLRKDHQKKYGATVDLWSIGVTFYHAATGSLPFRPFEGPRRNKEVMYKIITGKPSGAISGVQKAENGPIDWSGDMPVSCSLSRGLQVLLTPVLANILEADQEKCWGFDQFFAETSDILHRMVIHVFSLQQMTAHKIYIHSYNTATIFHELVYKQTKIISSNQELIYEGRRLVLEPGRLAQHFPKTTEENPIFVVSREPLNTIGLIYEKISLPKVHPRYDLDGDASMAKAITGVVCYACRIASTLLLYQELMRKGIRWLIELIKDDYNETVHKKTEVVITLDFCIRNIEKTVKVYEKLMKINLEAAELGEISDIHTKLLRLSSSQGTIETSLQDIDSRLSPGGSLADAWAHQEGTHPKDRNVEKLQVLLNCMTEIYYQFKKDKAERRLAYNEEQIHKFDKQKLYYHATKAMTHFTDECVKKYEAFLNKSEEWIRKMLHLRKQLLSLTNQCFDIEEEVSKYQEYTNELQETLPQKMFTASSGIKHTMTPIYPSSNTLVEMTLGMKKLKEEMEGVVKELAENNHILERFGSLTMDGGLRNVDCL
As to conditions: at 1 µM.

For test [2], the target named is T2, Testis-specific serine/threonine-protein kinase 1 (Homo sapiens) (UniProt Q9BXA7).
T2 sequence (whole entry): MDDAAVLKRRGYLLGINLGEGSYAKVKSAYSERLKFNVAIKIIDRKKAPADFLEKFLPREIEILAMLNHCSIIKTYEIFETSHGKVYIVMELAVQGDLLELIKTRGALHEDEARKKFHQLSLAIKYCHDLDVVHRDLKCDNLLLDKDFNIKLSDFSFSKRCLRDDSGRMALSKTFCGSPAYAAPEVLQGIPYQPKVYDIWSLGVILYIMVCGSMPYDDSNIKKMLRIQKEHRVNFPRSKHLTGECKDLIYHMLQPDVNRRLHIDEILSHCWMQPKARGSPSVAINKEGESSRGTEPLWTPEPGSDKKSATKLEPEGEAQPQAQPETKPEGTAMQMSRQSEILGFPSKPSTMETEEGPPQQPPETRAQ
To be noted: at 0.1 µM.

For test [3], the target named is T2, Testis-specific serine/threonine-protein kinase 1 (Homo sapiens). To be noted: at 1 µM.
Test [4] deals with T3, Testis-specific serine/threonine-protein kinase 2 (Homo sapiens) (UniProt Q96PF2).
T3 sequence (whole entry): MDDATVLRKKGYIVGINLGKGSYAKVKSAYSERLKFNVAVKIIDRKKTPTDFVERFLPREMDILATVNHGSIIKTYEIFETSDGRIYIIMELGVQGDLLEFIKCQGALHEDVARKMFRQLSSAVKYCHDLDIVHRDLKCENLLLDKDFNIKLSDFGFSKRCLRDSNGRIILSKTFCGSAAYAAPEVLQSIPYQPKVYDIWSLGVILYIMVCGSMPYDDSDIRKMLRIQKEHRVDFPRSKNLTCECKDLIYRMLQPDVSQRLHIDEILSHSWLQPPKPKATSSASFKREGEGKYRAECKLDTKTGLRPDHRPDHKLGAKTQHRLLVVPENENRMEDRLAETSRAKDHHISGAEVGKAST
As to conditions: at 0.1 µM.

The target in test [5] is T3, Testis-specific serine/threonine-protein kinase 2 (Homo sapiens). As to conditions: at 1 µM.
Test [6] concerns the target Casein kinase I isoform alpha (Homo sapiens) (UniProt P48729). As to conditions: at 0.1 µM.
Test [7] shares this target. To be noted: at 1 µM.
For test [8], the target named is Casein kinase I isoform gamma-1 (Homo sapiens) (UniProt Q9HCP0). To be noted: at 0.1 µM.
Casein kinase I isoform gamma-1 (Homo sapiens), sequence (Q9HCP0 whole entry, looked up, canonical isoform): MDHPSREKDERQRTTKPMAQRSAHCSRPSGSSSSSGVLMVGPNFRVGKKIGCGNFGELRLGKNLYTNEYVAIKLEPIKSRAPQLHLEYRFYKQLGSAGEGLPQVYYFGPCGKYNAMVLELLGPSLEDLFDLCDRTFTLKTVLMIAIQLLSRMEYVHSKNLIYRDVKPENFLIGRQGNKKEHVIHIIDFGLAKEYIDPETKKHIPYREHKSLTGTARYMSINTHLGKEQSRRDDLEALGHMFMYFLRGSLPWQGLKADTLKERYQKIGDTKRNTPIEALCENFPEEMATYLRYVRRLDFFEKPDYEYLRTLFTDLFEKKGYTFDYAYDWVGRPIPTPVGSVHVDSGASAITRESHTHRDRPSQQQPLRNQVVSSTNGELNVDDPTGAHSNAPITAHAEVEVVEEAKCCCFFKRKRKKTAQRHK
Test [9] has the same target. As to conditions: at 1 µM.
For test [10], the target named is Casein kinase I isoform gamma-2 (Homo sapiens) (UniProt P78368). As to conditions: at 0.1 µM.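 Further: values are mean inhibition figures reported as part of the GSK PKIS dataset.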
Casein kinase I isoform gamma-2 (Homo sapiens), sequence (P78368 whole entry, looked up, canonical isoform): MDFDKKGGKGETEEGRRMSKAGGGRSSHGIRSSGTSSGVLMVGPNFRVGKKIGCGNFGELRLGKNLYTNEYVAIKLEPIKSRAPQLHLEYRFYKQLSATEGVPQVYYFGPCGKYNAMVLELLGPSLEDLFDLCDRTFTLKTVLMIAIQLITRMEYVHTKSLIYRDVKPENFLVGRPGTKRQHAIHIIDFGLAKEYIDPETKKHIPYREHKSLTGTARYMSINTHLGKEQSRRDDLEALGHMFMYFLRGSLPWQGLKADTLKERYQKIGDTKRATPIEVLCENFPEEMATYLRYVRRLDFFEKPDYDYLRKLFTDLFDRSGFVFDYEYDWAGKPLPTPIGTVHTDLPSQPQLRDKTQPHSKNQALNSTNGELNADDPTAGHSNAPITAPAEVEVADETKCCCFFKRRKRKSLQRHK

Usually inhibition stands for the drop in the measured response relative to a control, in per cent.

Casein kinase I isoform alpha (Homo sapiens), sequence (P48729 2-337 limits assumed): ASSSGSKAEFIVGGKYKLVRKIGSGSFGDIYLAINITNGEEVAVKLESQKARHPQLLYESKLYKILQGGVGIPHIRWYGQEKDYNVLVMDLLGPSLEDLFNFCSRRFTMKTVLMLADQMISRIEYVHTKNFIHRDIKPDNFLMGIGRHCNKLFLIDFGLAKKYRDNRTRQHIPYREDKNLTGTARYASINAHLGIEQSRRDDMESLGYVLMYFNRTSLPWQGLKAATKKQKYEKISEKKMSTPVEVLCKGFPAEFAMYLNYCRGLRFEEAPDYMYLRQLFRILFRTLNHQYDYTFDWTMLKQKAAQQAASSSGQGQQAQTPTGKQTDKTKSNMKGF

For the molecule `O=C(Nc1n[nH]c2nnc(-c3cccnc3)cc12)C1CC1`, the inhibition was 1.3% in test [1]; 0.18% in [2]; 1.92% in [3]; -0.11% in test [4]; 0.95% in test [5]; -0.76% in [6]. The inhibition was -2.19% in test [7], -0.63% in test [8], 0.33% in [9] and -0.76% in test [10].

Consider `Cc1cc(O)cc(C)c1/C=C/c1cncc(C(N)=O)c1`, for which the inhibition was 1.71% in [1]; 0.78% in [2]; 0.81% in test [3]; 0.45% in [4]; -0.39% in test [5]; -2.11% in test [6]. Moreover, the inhibition came to 2.52% in [7], 2.23% in test [8], 3.19% in test [9] and 1.83% in test [10].

Turning to `CNC(=O)c1cncc(/C=C/c2ccccc2C)c1`, the inhibition was 6.39% in test [1]; 4.49% in test [2]; 5.13% in test [3]; 3.39% in test [4]; 2.6% in [5]; 1.22% in [6]. The inhibition is 5.05% in test [7], 2.73% in test [8], 3.62% in test [9] and 2.46% in test [10].

As to `NS(=O)(=O)c1ccc(N/N=C2\C(=O)Nc3cccc(CCc4ccncc4)c32)cc1`, the inhibition came out at 4.17% in test [1]; 2.49% in test [2]; 1.9% in test [3]; 0.54% in test [4]; 1.32% in test [5]; 1.84% in test [6]. For the same molecule, the inhibition in [7] was -0.19%; in test [8], 0.44%; in test [9], 0.85%; in test [10], 0.15%.

Consider `O=C(O[C@H]1CN[C@H](C#Cc2cc3ncnc(Nc4ccc(OCc5cccc(F)c5)c(Cl)c4)c3s2)C1)N1CCOCC1`, for which the inhibition in test [1] was 2.81%; in test [2], 4.44%; in test [3], 7.27%; in test [4], 3.43%; in [5] it was 5.27%; in test [6] it was 2.97%. Also, the inhibition in [7] worked out at 4.43%; in test [8] it was 4.56%; in test [9] it was 5.41%; in test [10] it was 4.99%.

On to `CS(=O)(=O)CCNCc1ccc(-c2ccc3ncnc(Nc4ccc(OCc5cccc(C(F)(F)F)c5)cc4)c3c2)o1`, for which the inhibition in test [1] came out at 6.44%; in test [2], 5.83%; in [3], 4.35%; in test [4], 2.31%; in test [5], 2.41%; in [6] it was 5.05%. Besides, the inhibition is 6.4% in test [7], 3.46% in test [8], 4.57% in test [9] and 3.14% in test [10].

As for `CS(=O)(=O)Nc1ccc(-c2ccc3c(NC(=O)C4CC4)n[nH]c3c2)cc1`, the inhibition in test [1] was 7.65%; in [2], 2.9%; in test [3], 2.78%; in test [4], 0.58%; in test [5] it was -0.76%; in test [6], -2.5%. Further, the inhibition in test [7] came out at 3.8%; in test [8] it was 2.55%; in test [9], 4.34%; in test [10], 1.91%.

Consider `COc1cccc(-n2ncc3c(N/N=C/c4ccc(C(=O)NCCN(C)C)cc4)ncnc32)c1`, for which the inhibition in [1] is 11.2%; in [2] it was 1.35%; in test [3], 0.43%; in test [4], -0.44%; in test [5], -0.81%; in test [6], 1.58%. For the same molecule, the inhibition in test [7] stood at 7.14%; in test [8], 2.73%; in test [9], 11.7%; in test [10], 1.5%.

In the case of `COc1cc2c(cc1Nc1nc(Nc3cccc(F)c3C(N)=O)c3cc[nH]c3n1)N(C(=O)CN1CCN(C(C)C)CC1)CC2`, the inhibition was found to be 3.05% in test [1]; 5.1% in test [2]; 31.9% in test [3]; 2.49% in test [4]; 12.4% in [5]; 1.84% in [6]. Moreover, the inhibition in [7] was 11.4%; in [8], 2.53%; in [9], 5.76%; in [10], 2.46%.

In the case of `Cc1cc(O)cc(C)c1/C=C/c1cncc(C(=O)OC(C)(C)C)c1`, the inhibition in test [1] amounted to 2.33%; in test [2] it was 2.62%; in test [3], 1.67%; in test [4] it was 1.48%; in test [5] it was 1.69%; in test [6] it was 1.27%. Moreover, the inhibition in test [7] was 3.48%; in test [8], 2.21%; in [9], 2.97%; in test [10], 1.74%.

Regarding `CC1=C(C(=O)Nc2ccc3[nH]nc(C)c3c2)C(c2ccc(C(F)(F)F)cc2)CC(=O)N1` (stereo not given), the inhibition was 3.52% in test [1]; 1.88% in test [2]; 0.25% in [3]; 1.4% in [4]; -4.29% in test [5]; 2.09% in [6]. Moreover, the inhibition in [7] came to 3.07%; in [8], 1.96%; in [9], 3.62%; in test [10] it was 1.19%.

Consider `Fc1ccc(Nc2nccc(-c3c(-c4ccc(C(F)(F)F)cc4)nn4ncccc34)n2)cc1F`, for which the inhibition was 5.12% in test [1]; 2.94% in test [2]; 0.83% in [3]; 0.43% in test [4]; -1.83% in test [5]; 8.3% in test [6]. For the same molecule, the inhibition in test [7] is 5.37%; in test [8], 3.69%; in test [9] it was 4.68%; in test [10] it was 1.53%.

Consider `CS(=O)(=O)CCNCc1ccoc1-c1ccc2ncnc(Nc3ccc(OCc4ccccc4)cc3)c2c1`, for which the inhibition is -2.25% in [1]; 0.51% in test [2]; 0.84% in [3]; 1.17% in test [4]; 0.75% in [5]; 1.49% in test [6]. The inhibition in test [7] is -0.39%; in test [8] it was 0.5%; in test [9], 1.25%; in test [10], 0.24%.

As for `COc1cccc(Nc2nccc(-c3cnn4ncccc34)n2)c1`, the inhibition in test [1] was found to be 22.9%; in [2] it was 2.07%; in [3], 12.8%; in [4], 0.21%; in [5], 0.62%; in test [6], 14.9%. The inhibition is 48% in [7], 2.61% in test [8], 20.5% in [9] and 4.45% in test [10].

Turning to `CNC(=O)c1ncccc1Nc1nc(Nc2cc3c(cc2OC)CCCN3C(=O)CN(C)C)nc2[nH]ccc12`, the inhibition in [1] was 26.1%; in test [2], 85.5%; in test [3], 93.9%; in test [4], 31%; in [5], 73.2%; in test [6], 1.15%. The inhibition in [7] was determined as 6.71%; in test [8] it was 4.96%; in [9], 8.09%; in test [10], 2.28%.

Values taken from ChEMBL document CHEMBL1961873, “Compounds: GSK PKIS; Assays: Nanosyn kinase panel” (2012).
